Source: PubChem BioAssay (NCI)
Compounds without any hit were thinned out: in the full panel of roughly 83,000, 20% have a hit.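 Note: values are percent growth. 100 is the growth of untreated cells, values between 100 and 0 indicate rising inhibition; between -100 and 0 indicates cell death.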 Values without a mark were called inactive. Calls of active or inactive are those of the source. Rule for the calls: active = growth percent below 10; inactive = the rest.

system: HL-60(TB) leukemia; assay: NCI-60 one-dose screen, 48 h (100 = growth as untreated, 0 = no growth, -100 = all killed); details: 10 µM unless noted

Structure (SMILES) | growth
Clc1ccc(/C=C/c2nc(Nc3ccc(Cl)cc3)c3ccccc3n2)cc1 | 102%
O=c1c2ccccc2c(Br)c(Br)c2ccccc12 | 70.9%
CC(C)C[C@H](NC(=O)Cn1cccc(CNC(=O)c2ccccc2)c1=O)B(O)O | -51.3% (active)
N#Cc1nc(-c2ccc(F)cc2)oc1S(=O)(=O)N1CCN(c2ccc(F)cc2)CC1 | 52.3%
CSC(SC)=C(C#N)c1nc2ccccc2s1 | 44.6%
COc1cc(-c2ccc(-c3ccc(C(=N)N)cc3)s2)cc(OC)c1OC | 3.15% (active)
CCCCCS(=O)(=O)Nc1ccc(C(=O)O)cc1 | 101%
COc1ccc(/C=C/c2nc(Nc3ccc(S(=O)(=O)NC(C)=O)cc3)c3ccccc3n2)cc1 | 85.7%
C=CC(=O)OCCCCCCCC | 88.6%
COc1cc(-c2nc3ccc(C)cc3[nH]2)ccc1OCC(=O)N=Nc1c(O)[nH]c2ccccc12 | -34.3% (active)
CCCNCCC(C)=O | 108%
Brc1cccc(-c2cc(-c3ccc4nccnc4c3)[nH]n2)c1 | 14.9% [25 µM]
C=C1CCC2C3(C)COC(c4c(OC)cccc4OC)OC3CCC2(C)C1C/C=C1/C(=O)OCC1O (stereo not given) | 29.4%
CCN(CCCOc1ccc2c(Nc3cc(CC(=O)Nc4cccc(F)c4)[nH]n3)ncnc2c1)CCOP(=O)(O)O | 34.9%
CN(C)CCCNC(=O)c1cncnc1Nc1ccc(OCc2cccc(F)c2)c(Cl)c1 | -60.7% (active)
N#Cc1c(N)n(C2OC(CO)C(O)C2O)c2ncnc(N)c12 (stereo not given) | -67.1% (active)
COc1cc(Nc2ccnc(N3CCN(c4ccnc5cc(Cl)ccc45)CC3)n2)cc(OC)c1 | -23.7% (active)
CN(C)S(=O)(=O)n1cnc([C@@H]2[C@@H]3C(=O)OC[C@@H]3C[C@]23N=CN(Cc2ccccc2)C3=O)c1 | 123%
COc1cccc(-c2nc3occn3c2-c2ccnc(NCCNS(=O)(=O)c3ccc(C(F)(F)F)cc3)n2)c1 | 116%
N=c1nc(N2CCCCC2)cc(N)n1O | 92.4%

Structure (SMILES) | growth
CC(=O)O[C@H]1CC[C@]2(C)[C@H]3CC=C4[C@@H]5CC(C)(C)CC[C@]5(C(=O)NCCNCCN)CC[C@@]4(C)[C@]3(C)CC[C@H]2C1(C)C | -67.6% (active)
Nc1ncc(-c2cnn(C3CCNCC3)c2)cc1-c1nc2ccccc2o1 | -55.5% (active)
O=S(=O)(c1ccc(N/N=C\c2ccccc2Cl)cc1)c1ccc(N/N=C/c2ccccc2Cl)cc1 | 74%
CN1C(=O)CCC(N2C(=O)c3cccc(NCCOCCOCCNC(=O)c4cc5c(o4)C(=O)c4ccccc4C5=O)c3C2=O)C1=O (stereo not given) | 0.337% (active)
CCN(CC)c1ccc(N=C2C=CC(=O)C=C2NC(C)=O)cc1 | 55.3%
COc1ccc(/C=C(\C#N)n2nnc3cc(F)c(F)cc32)c(OC)c1OC | 10.4%
COc1ccc(Oc2nc(NC3CCCC3)nc(Sc3ccc(OC)cc3)n2)cc1 | 48.3%
COc1ccc(-n2cc(-c3cc(OC)c(OC)c(OC)c3)n(C(C)=O)c2=O)cc1 | 126%
CC(C)C(=O)Cc1cnccn1 | 134%
C#CCNC(=S)N/N=C(\C)c1ccccn1 | -18.6% (active)
COc1ccc(-c2cn3c(C(=O)Nc4ccccc4Cl)c(-c4ccccc4)c4c3n2CCCC4)cc1 | 83.4%
COc1ccc2c3ccnc(C(F)(F)F)c3n(CCCCN)c2c1 | 53.8%
O=CN1N=C(c2ccc(F)cc2)CC1c1cccc(Nc2ccnc3cc(C(F)(F)F)ccc23)c1 (stereo not given) | 8.69% (active)
O=C(NCCO)C(F)(F)F | 103%
Clc1ccc(C(SCc2ccccc2)SCc2ccccc2)cc1 | 97.6%
Clc1ccc([C@@H]2C[C@@H]3Cc4cc(Br)c5ccccc5c4N2O3)c(Cl)c1 | 54.3%
O=C1c2cccc(NCCN=Cc3cc([N+](=O)[O-])ccc3O)c2C(=O)c2c(NCCN=Cc3cc([N+](=O)[O-])ccc3O)cccc21 | 70.8%
O=C(Nc1ncc(Cc2cc(C(F)(F)F)ccc2Cl)s1)C(=S)N1CCOCC1 | 98.1%
O=c1cc(C2NCCc3c2[nH]c2ccccc32)c2c(ccc3ccccc32)o1 (stereo not given) | 48.5%
CONC1=Nc2cc(NC(N)=NCc3ccccc3)c(N(C)C3CCCCC3)cc2OC1 | 69.5%
